# In the library only some 4.5% were active in any assay of this set; here they are far more common.
# DAX1 inh-1 – DAX1 (NR0B1) inhibition, primary screen; HEK293T StAR-luciferase reporter, SF-1/DAX-1 repression relief; inhibition, % at 6.8 µM; actives 1.1% (n = 370,000); AID 652010;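 active means inhibition above the mean over all tested compounds plus 3 SD, cut at about 3.6% in these data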;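 further: 0% = DAX-1 cells with DMSO and 100% = cells lacking DAX-1 with DMSO; higher inhibition means more luminescence from relief of DAX-1 repression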
# ssDAF12 agonist – activators of S. stercoralis DAF-12 nuclear receptor; HEK293 ssDAF-12/GRIP1 lit1-tk-luc reporter, luminescence; % of 3 µM dafachronic acid response; activation, % at 6.8 µM; actives 1% (n = 370,000);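 active means activation above the mean over all tested compounds plus 3 SD, cut at about 0.9% in these data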;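 further: 0% = DMSO-only wells and 100% = 3 µM delta7-dafachronic acid wells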
# FXN GAA850 act – increases GAA850 frataxin promoter reporter activity | activation, % at 6 µM | AID 540364 | HEK293 lucGAA850 FXN promoter luciferase reporter, 24 h; percent of 10 µM SAHA response | actives 0.56% (n = 360,000);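 active means activation above the average of all compounds screened plus 3 SD, cutoff fixed separately per campaign, cut at about 7.5% in these data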;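 further: 0% = DMSO wells and 100% = 10 µM SAHA wells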
# DAX1 inh-2 – NR0B1 (DAX1) inhibition; P51843; inhibition, % at 6.75 µM; HEK293 Gal4-DAX1 luciferase reporter, luminescence; actives 0.99% (n = 340,000); AID 504766;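 active means inhibition above the mean over all tested compounds plus 3 SD, cut at about 4.2% in these data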;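 further: 0% = DAX1-transfected cells with DMSO and 100% = empty-vector control cells with DMSO; inhibition shows as a rise in luminescence from relieved DAX1 repression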
# Target sequence (P51843 207-470 limits assumed): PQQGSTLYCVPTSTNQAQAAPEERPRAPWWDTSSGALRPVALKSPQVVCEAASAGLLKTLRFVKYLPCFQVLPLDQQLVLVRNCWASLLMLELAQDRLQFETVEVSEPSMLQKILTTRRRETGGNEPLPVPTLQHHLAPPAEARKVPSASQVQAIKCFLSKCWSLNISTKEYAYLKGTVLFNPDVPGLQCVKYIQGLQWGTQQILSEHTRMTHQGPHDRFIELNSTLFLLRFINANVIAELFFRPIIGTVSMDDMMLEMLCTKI
# hgDAF12 agonist – agonists of H. glycines DAF-12 nuclear receptor; HEK293 GAL4-hgDAF12 UAS-luciferase reporter, agonist luminescence; normalized to butyrate control; activation, % at 6.8 µM; actives 1.8% (n = 370,000);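 active means activation above a cutoff set at the mean of all screened compounds plus 3 SD, cut at about 10% in these data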;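 further: 0% = DMSO wells and 100% = sodium butyrate wells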
# hcDAF12 agonist – activates DAF-12 receptor from parasite H. contortus; actives 1.4% (n = 370,000); HEK293 hcDAF-12 lit1-tk-luc reporter, luminescence; 0% DMSO, 100% Δ7-dafachronic acid; activation, % at 6.8 µM; AID 652067;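 active means activation above the mean of all tested compounds plus 3 SD, cut at about 5.5% in these data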;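 further: 100% = response to 3 µM Δ7-dafachronic acid high control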
# * marks the source's active call; other numbers are inactive results; . = no result shown.
SMILES,DAX1 inh-1,ssDAF12 agonist,FXN GAA850 act,DAX1 inh-2,hgDAF12 agonist,hcDAF12 agonist
O=C1Nc2ccc(Br)cc2/C1=C/C1CC=CCC1 (stereo unspecified),-1,1.0*,4,0,3,2
O=C(CNC(=O)c1ccccc1F)OCc1csc(-c2ccccc2)n1,2,-1,4,0,3,0
Cc1ccccc1C1CCCN(C(=O)c2cc(COc3c(F)cccc3F)on2)C1 (stereo unspecified),-1,-1,0,-2,-3,-2
COC(=O)[C@@]12CCCCC3=C1N(CCC3)C(=O)[C@H]2CC(=O)N1CCSCC1,-1,1.5*,.,.,0,-1
CCOC(=O)c1cc(-c2ccc(OC)cc2)n[nH]1,1,-1,2,0,3,0
O=C1Nc2ccccc2/C1=C\C(=O)c1ccccc1,-1,-1,3,-2,-2,-1
O=C(NC1CCCCC1)Oc1ccccc1,0,-1,-1,6.9*,2,3
CCC(=O)c1ccc(OCc2ccc(C#N)cc2)cc1,2,0,4,2,12*,0
COc1ccc(S(=O)(=O)N(C)C)cc1NC(=O)CSc1nnc(-c2cccnc2)o1,-1,-1,0,1,0,-1
CCCc1cc(C(=O)Nc2ccc(F)cc2F)no1,1,0,1,2,13*,1
COc1ccc(OC)c(NC(=O)CC2Oc3ccccc3NC2=O)c1 (stereo unspecified),0,1,2,0,4,4
COC(C(=O)Nc1ccc(Br)cc1F)c1ccccc1 (stereo unspecified),-1,-2,0,1,-1,-1
Cc1ccc(-c2[nH]c3ccccc3c2SCCNC(=O)c2ccc(S(=O)(=O)N3CCOCC3)cc2)cc1,-4,-2,1,0,-6,-4
COc1ccc(C(=O)C2CCCN(C3Cc4ccccc4C3)C2)c(OC)c1 (stereo unspecified),2,0.9*,-2,0,0,1
Cc1nn(-c2ccccc2)c(N)c1-c1ccccc1,1,1.0*,6,-1,9,5
CN=C1SC(CC(=O)Nc2cccc(C(F)(F)F)c2)C(=O)N1C (stereo unspecified),-1,-1,1,0,-3,-2
Nc1ccc(-c2nnn(Cc3ccccc3)n2)cc1,0,0,0,0,2,1
Cc1ccccc1-n1c(C)cc(/C=C(\C#N)C(=O)NCC2CCCO2)c1C (stereo unspecified),0,-2,-3,0,-3,1
NC(=O)c1ccsc1NC(=O)COC(=O)c1cccnc1Cl,1,0,-1,0,11*,1
CC(C)COc1ccc(-c2nnc(-c3ccncc3)o2)cc1,1,-1,5,2,5,3
O=C(OCC(=O)c1c[nH]c2ccccc12)c1cccc([N+](=O)[O-])c1,0,1.8*,3,0,6,3
CCN1CCCCC(NC(=O)c2ccccc2C)C1=O (stereo unspecified),1,-1,.,.,3,1
C=CCn1cccc(C(=O)Nc2ccc(N(C)C)cc2)c1=O,1,0,-1,1,11*,-1
O=C(c1ccc(CSc2nc3ccncc3[nH]2)cc1)N1CCCCCC1,1,0,2,-4,13*,4
NC(=O)CCn1cnc2ccccc21,0,-2,2,4.3*,1,-1
SMILES,DAX1 inh-1,ssDAF12 agonist,FXN GAA850 act,DAX1 inh-2,hgDAF12 agonist,hcDAF12 agonist
O=C1c2ccccc2NC(c2cccc(Cl)c2)N1N=C1CCCCCC1 (stereo unspecified),2,-1,-2,4.9*,7,2
CCS(=O)(=O)N1CCN(C2CCC(C)CC2)CC1 (stereo unspecified),1,1.1*,-1,0,2,-1
COC(=O)c1c(NC(=O)CN2CCN(c3ccccc3Cl)CC2)sc(C)c1C,-1,1.1*,-1,2,-2,4
COCC(C)N=C1NN=C(c2ccc(NC(C)=O)cc2)CS1 (stereo unspecified),-1,-1,1,0,5,0
CC(C)CNS(=O)(=O)/C=C/c1cc2c(cc1CNC(=O)OC(C)(C)C)OCO2,0,-1,.,.,-4,-4
O=C(CN1CCN(S(=O)(=O)c2ccc(Br)cc2)CC1)c1ccc(O)c(O)c1,0,-1,2,1,1,5.9*
C=CCN(CC#CC(=C)C)Cc1ccccc1,0,-2,.,.,-1,-5
CC(C)(C)C1=CC(=O)C(N2CCOCC2)=CC1=O,-1,-1,2,0,-3,0
O=C(CN1CCCCCC1)Nc1ccc([N+](=O)[O-])cc1Br,0,-1,2,-1,3,-1
Cc1cc(C)c(NC(=O)COc2nncc3ccccc23)c(C)c1,0,1.6*,1,0,-2,1
COc1ccc(/C=C2\SC(=O)N(CCC(=O)N3CCCCC3)C2=O)cc1OC,0,-1,2,5.8*,-1,-1
Cc1ccc(C(=O)NNC(=S)NC(=O)COc2ccccc2)cc1,0,-1,-1,0,1,-1
Fc1cccc(Cl)c1CN1CCN(c2ncc(Cc3ccccc3)cn2)CC1,0,-2,.,.,-1,2
CCN(C(=O)[C@@H](C)[C@@H](O)c1ccc2ccccc2c1)c1ccccc1,-1,-1,.,.,-1,-1
Cc1ccc2c(c1)C(N1CCCC1=O)CC(c1ccco1)N2 (stereo unspecified),3,0,7,1,11*,5.7*
Cc1ccc(C2=NN(C(=O)CCC(=O)O)C(c3ccc4c(c3)OCO4)C2)cc1 (stereo unspecified),0,-1,1,1,0,1
O=C(c1noc2c1CCc1ccccc1-2)N1CCOCC1,0,-1,3,0,5,1
Cc1sc2nc(C3CCCCC3)nc(SCC(=O)N3CC(=O)Nc4ccccc43)c2c1C,0,1.2*,-2,1,3,0
CC(C)N1CCc2c(-c3nc4ccccc4s3)csc2C1,.,-1,.,.,5,0
N/C(=N\OC(=O)c1ccc(Cl)c(Cl)c1)c1ccccn1,4.2*,1,-1,0,11*,5
CCC(=O)Nc1ccc(S(=O)(=O)Nc2c(C)nc3nc[nH]n3c2=O)cc1,0,-1,1,0,1,1
Cc1ccc(-n2c(SCC(=O)C(C)(C)C)nnc2-c2cccc(C)c2)cc1,-2,-2,.,.,0,-3

# Assay outcomes as filed in PubChem.
